Results on 13 compounds are retold here after PubChem BioAssay (NCATS).

One assay concerns Es-2. In words: Primary qHTS to identify gynecologic anti-cancer compounds using libraries of approved drugs and bioactive compounds (AID 1345084). Further: nearly all actives have a fitted effect of over 55% in size. The conditions noted are these: Gynecologic cancer cell panel viability, ATPlite luminescence, 48 h; series mostly up to 57.5 µM. The gist of the method:
(§1)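 Cytotoxicity screen measuring ATP content by luciferase luminescence. Each compound is applied at five concentrations for 48 h at 37 C with 5% CO2.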
Background: Quantitative high-throughput screening tests each substance at several concentrations.

Another assay concerns HeLa. The assay is described as above. The conditions noted are these: Gynecologic cancer cell panel viability, ATPlite luminescence, 48 h; series mostly up to 57.5 µM. Summed up:
as §1
Background: Cellular ATP, detected with luciferase, serves as a proxy for viable cell number.

Another assay concerns Hek293T. The description is as above. The following applies: Gynecologic cancer cell panel viability, ATPlite luminescence, 48 h, control line for the selectivity index; series mostly up to 57.5 µM. The gist of the method: as §1
The next assay concerns JEG-3. Described as above. The following applies: Gynecologic cancer cell panel viability, ATPlite luminescence, 48 h; series mostly up to 57.5 µM. Summed up: as §1
The test system of the next assay is PA-1. The description is as above. The following applies: Gynecologic cancer cell panel viability, ATPlite luminescence, 48 h; series mostly up to 57.5 µM. The gist of the method: as §1
The next assay deals with SKOV3. The description is as above. The following applies: Gynecologic cancer cell panel viability, ATPlite luminescence, 48 h; series mostly up to 57.5 µM. Summed up: as §1
The next assay concerns Tov-21-G. The assay is described as above. The following applies: Gynecologic cancer cell panel viability, ATPlite luminescence, 48 h; series mostly up to 57.5 µM. The gist of the method:
as §1

A further assay relates to Tov112D. The description is as above. The following applies: Gynecologic cancer cell panel viability, ATPlite luminescence, 48 h; series mostly up to 57.5 µM. Summed up: as §1
Assay [1] is described as follows: Drug repurposing screens with cells derived from glioblastoma tumor samples (AID 1345199). Further: nearly all actives have a fitted effect of over 40% in size. The following applies: GBM patient neurospheres viability, ATP luminescence, 48 h. Summed up:
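Four patient lines of CD133+ GBM neurospheres were screened at several concentrations; hits were retested in those lines plus three slower-growing GBM lines, using 48-hour treatment and ATP-based viability.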

A further assay has as its system OV90. The assay is described as follows: Primary qHTS to identify gynecologic anti-cancer compounds using libraries of approved drugs and bioactive compounds (AID 1345084). Further: nearly all actives have a fitted effect of over 55% in size. The conditions noted are these: Gynecologic cancer cell panel viability, ATPlite luminescence, 48 h; series mostly up to 57.5 µM. Summed up: as §1
Setting [2] is: at 20 µM (top of the series), tumour line C.
Where [3] appears, read: at 45.9 µM (top of the series), tumour line B.
Where [4] appears, read: at 45.9 µM (top of the series), tumour line D.
Where [5] appears, read: at 46 µM (top of the series), tumour line A.
Setting [6] is: at 46.1 µM (top of the series), tumour line C.

Structures are written as SMILES. Where “and” joins values, the source holds several entries; their conditions need not be identical. Identical values can stand only once. Inconclusive results are not listed. Unmarked numbers belong to inactive results. Calls of active or inactive are those of the source. The call rests on the fitted dose curve; in most records, active means well fitted curve in the direction sought with a large enough effect; inconclusive means small, poorly fitted or top-dose-only effect, or another doubt; inactive means no such curve, though single readings can be large; an effect the other way counts as inactive or inconclusive.
On the % scale 0 is the no-effect control and ±100 the full control effect; potency means the concentration at half of the fitted maximal effect.

In the case of `Cc1cccc(CN2CCN(C(c3ccccc3)c3ccc(Cl)cc3)CC2)c1` (centres undefined), the Potency result in the assay on Es-2, in the assay with HeLa, in the assay on Hek293T, with JEG-3, in the assay on PA-1 and in the assay with SKOV3 was “inactive” throughout. Also, the Potency result in the assay on Tov-21-G and in the assay on Tov112D was “inactive” in each case. In addition, the activity, negative = cell killing in assay [1] (setting [2]) is -7.92%. For the same compound, the Potency in assay [1] (tumour line A) was 5.62 µM (active).

On to `CCN(CC)CCOc1ccc(Cc2ccccc2)cc1`, for which the Potency entry in the assay with Es-2, in the assay on HeLa, in the assay with Hek293T, in the assay on JEG-3, in the assay with Tov-21-G and with Tov112D was “inactive” throughout.

Regarding `CCCCN(CCCC)CCC(O)c1cc2c(Cl)cc(Cl)cc2c2cc(C(F)(F)F)ccc12` (centres undefined), the Potency entry in the assay on Es-2, with HeLa, in the assay with Hek293T, in the assay with JEG-3, in the assay with PA-1 and in the assay with Tov-21-G was “inactive” in each case. The Potency entry in the assay with Tov112D was “inactive”. In [1] (setting [2]), the activity, negative = cell killing was -14%. In addition, the values for the Potency in [1] (tumour line A), in assay [1] (tumour line B) and in assay [1] (tumour line D) were 11.2 µM (active), 10 µM (active) and 11.2 µM (active), respectively.

Regarding `COc1cc(C(C)=O)ccc1OCCCN1CCC(c2noc3cc(F)ccc23)CC1`, the Potency entry with Es-2, in the assay with HeLa, with JEG-3, in the assay with PA-1, with Tov-21-G and in the assay on Tov112D was “inactive” each time.

With `Cc1ncc([N+](=O)[O-])n1CC(C)O` (centres undefined), the Potency result in the assay with Es-2, with HeLa, in the assay on Hek293T, with OV90, in the assay with PA-1 and in the assay with SKOV3 was “inactive” in each case. Further, the Potency result in the assay with Tov-21-G and in the assay on Tov112D was “inactive” each time. In addition, the activity, negative = cell killing in assay [1] (setting [3]) is -7.1%; in assay [1] (setting [4]), 3.12%; in [1] (setting [5]), -20.2%; in [1] (setting [6]), -8.86%.

In the case of `COc1cc2nc(N3CCN(C(=O)C4CCCO4)CC3)nc(N)c2cc1OC` (centres undefined), the Potency entry with Es-2, in the assay with HeLa, with Hek293T, in the assay on JEG-3, with OV90 and in the assay on Tov-21-G was “inactive” each time. Besides, in the assay with Tov112D, the Potency entry was “inactive”. Besides, the activity, negative = cell killing in [1] (setting [3]) was -11.4%; in [1] (setting [4]) it was -6.51%; in assay [1] (setting [6]), -17.4%.

On to `CN(C)C(=O)[C@H](O)[C@H](Cc1ccccc1)NC(=O)c1cc2cc(Cl)ccc2[nH]1`, for which the Potency result in the assay with Es-2, in the assay with HeLa, with JEG-3, in the assay with OV90, in the assay with PA-1 and in the assay on SKOV3 was “inactive” each time. For the same compound, the Potency result in the assay on Tov-21-G and in the assay with Tov112D was “inactive” each time.

As to `COc1ccccc1N1CCN(CCN(C(=O)C2CCCCC2)c2ccccn2)CC1`, the Potency result in the assay with Es-2, in the assay on HeLa, in the assay on OV90, in the assay with PA-1, with SKOV3 and with Tov-21-G was “inactive” in each case. Further, the Potency entry with Tov112D was “inactive”.

Take `Cc1cc(=O)c2c(O)c3c(O)cc(=O)c4c3c3c(cc(O)c1c23)C(C)(C)C=4O`: the Potency in the assay on Es-2 is 3.16 µM (active); with HeLa, 2.24 µM (active); in the assay on Hek293T, 2 µM (active); in the assay with PA-1 it was 2.82 µM (active); in the assay on SKOV3 it was 3.55 µM (active); with Tov-21-G, 3.16 µM (active). Moreover, the Potency in the assay with Tov112D was 2.24 µM (active).

For `Nc1ccc(S(N)(=O)=O)cc1`, the Potency entry in the assay on Es-2, in the assay with HeLa, in the assay with Hek293T, in the assay with JEG-3, in the assay on OV90 and in the assay on PA-1 was “inactive” in each case. In addition, the Potency entry with Tov-21-G and in the assay with Tov112D was “inactive” throughout. Further, the activity, negative = cell killing in assay [1] (setting [3]) was -13.5%; in [1] (setting [4]) it was -7.18%; in [1] (setting [5]), -12.5%; in [1] (setting [6]), 10.5%.

In the case of `Cn1c(NCCN(CCO)CCCc2ccc([N+](=O)[O-])cc2)cc(=O)n(C)c1=O`, the Potency result in the assay with Es-2, in the assay with HeLa, in the assay with Hek293T, in the assay on JEG-3, in the assay on OV90 and in the assay on PA-1 was “inactive” each time. The Potency result in the assay with Tov-21-G and with Tov112D was “inactive” throughout. Also, the activity, negative = cell killing in assay [1] (setting [3]) was -18.9%; in assay [1] (setting [4]), -12.5%; in assay [1] (setting [6]) it was -1.17%. The Potency in assay [1] (tumour line A) is 7.08 µM (active).

With `CC(=O)Nc1ccc(O)cc1`, the Potency result with Es-2, in the assay on HeLa, with Hek293T, in the assay with JEG-3, in the assay with OV90 and with PA-1 was “inactive” in each case. Also, the Potency result in the assay with Tov-21-G and with Tov112D was “inactive” throughout. In addition, the activity, negative = cell killing in [1] (setting [3]) is -10.5%; in [1] (setting [4]), -3.31%; in assay [1] (setting [5]), -25.4%; in [1] (setting [6]) it was -7.56%.

For the compound `CCN(CC)C(=S)SSC(=S)N(CC)CC`, the Potency with Es-2 is 15.8 µM (active); with Hek293T it was 8.91 µM (active); in the assay on JEG-3, 28.2 µM (active); in the assay with OV90, 4.47 µM (active); with SKOV3, 631 nM (active) and 1.41 µM (active). Further, in the assay with HeLa, the Potency result was “inactive”.
